# Assay results from PubChem BioAssay (NCATS).
# Inconclusive results are not listed. Values without a mark were called inactive. Active and inactive are the calls of the source. Calls come from the whole dose curve; as a rule, active = well fitted cell-killing curve with a large enough effect; inconclusive = small, poorly fitted or top-dose-only effect; inactive = flat fitted curve, though single readings scatter.
# Test: Cellular viability qHTS for adrenocortical cancer (ACC) cell line NCI-H295R (AID 1963990); note: nearly all actives have a fitted effect of over 60% in size;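 for activity change, negative = viability loss: 0% = DMSO only wells and -100% = full killing with cytotoxic reference compound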
# Settings: CellTiter-Glo ATP luminescence, 48 h; series mostly up to 46.1 µM; activity change, negative = viability loss: at the top concentration
# Procedure, shortened: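 Viability of NCI-H295R after 48 h of treatment (final up to 46 uM) measured through cellular ATP luminescence.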
# Potency is the fitted concentration of half-maximal effect.
Compound,Potency,"activity change, negative = viability loss"
CO[C@]12CC[C@@]3(C[C@@H]1[C@](C)(O)C(C)(C)C)[C@@H]1Cc4ccc(O)c5c4[C@@]3(CCN1CC1CC1)[C@H]2O5,3.98 µM (active),–
COc1cc(C[C@@H](C)N)c(OC)cc1Br,–,-29.4% [at 92.7 µM]
CN1C(=O)[C@@H](NC(=O)[C@H](CCC(F)(F)F)[C@H](CCC(F)(F)F)C(N)=O)N=C(c2ccccc2)c2ccccc21,–,-1.69%
CC1(C)CC[C@]2(NC(=O)C(C)(F)F)CC[C@]3(C)[C@H](C(=O)C=C4[C@@]5(C)C=C(C#N)C(=O)C(C)(C)[C@@H]5CC[C@]43C)[C@@H]2C1,3.98 µM (active),–
CN1C2CCC(C)(C)C1CC(OC(=O)C(O)(c1cccs1)c1cccs1)C2 (stereo not given),–,-5.04%
CCN(CC)C(=O)N[C@@H]1C=C2c3cccc4[nH]cc(c34)C[C@@H]2N(C)C1,–,-12.8%
COc1cccc2c1C(=O)c1c(O)c3c(c(O)c1C2=O)C[C@@](O)(C(=O)CO)CC3OC1CC(N2CCOC(OC)C2)C(O)C(C)O1 (stereo not given in full),0.0501 µM (active),–
CCc1ccc(C2CCNCC2)cc1,–,1.63%
Oc1c(Br)cc(Br)cc1Br,–,-14.5%
CN1CCC(O)(c2ccc(F)cc2)C(C(=O)c2ccc(F)cc2)C1 (stereo not given),–,0.871%
O=C1c2ccccc2C(=O)C1C(=O)C(c1ccccc1)c1ccccc1,23.1 µM (active),–
CCN(CC)C(=O)[C@@H]1C=C2c3cccc4[nH]cc(c34)C[C@H]2N(C)C1,–,-25.4% [at 178 µM]
CCOC(=O)c1ncn2c1CN(C)C(=O)c1c(I)cccc1-2,–,2.72%
CC(C(=O)c1ccccc1)N(C)C (stereo not given),–,0.192%
O=C(O)c1cc(Oc2ccc(C(F)(F)F)cc2Cl)ccc1[N+](=O)[O-],–,-23.7%
